Reference: PubChem BioAssay (NCI)
Compounds without any hit were thinned out: in the full panel of roughly 83,000, 20% have a hit.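 Growth was measured after 48 h exposure to one concentration of compound in 96-well plates. Values under 10 count as active.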 Values without a mark were called inactive. Active and inactive are the calls of the source.

Legend:
Experiment in all cases: NCI-60 one-dose screen, 48 h (100 = growth as untreated, 0 = no growth, -100 = all killed)
Details in all cases: 10 µM
RPMI-8226 leukemia = system: RPMI-8226 leukemia
OVCAR-8 ovarian = system: OVCAR-8 ovarian
OVCAR-5 ovarian = system: OVCAR-5 ovarian
OVCAR-4 ovarian = system: OVCAR-4 ovarian
SK-OV-3 ovarian = system: SK-OV-3 ovarian
IGROV1 ovarian = system: IGROV1 ovarian
OVCAR-3 ovarian = system: OVCAR-3 ovarian
HS 578T breast = system: HS 578T breast
NCI/ADR-RES ovarian = system: NCI/ADR-RES ovarian
T-47D breast = system: T-47D breast
MDA-MB-435 melanoma = system: MDA-MB-435 melanoma
SW-620 colon = system: SW-620 colon
MCF7 breast = system: MCF7 breast
HCT-116 colon = system: HCT-116 colon
KM12 colon = system: KM12 colon
HCC-2998 colon = system: HCC-2998 colon
BT-549 breast = system: BT-549 breast

Structure (SMILES) | growth (RPMI-8226 leukemia) | growth (OVCAR-8 ovarian) | growth (OVCAR-5 ovarian) [%] | growth (OVCAR-4 ovarian) [%] | growth (SK-OV-3 ovarian) | growth (IGROV1 ovarian) | growth (OVCAR-3 ovarian) | growth (HS 578T breast) | growth (NCI/ADR-RES ovarian) | growth (T-47D breast) | growth (MDA-MB-435 melanoma) | growth (SW-620 colon) | growth (MCF7 breast) | growth (HCT-116 colon) | growth (KM12 colon) | growth (HCC-2998 colon) | growth (BT-549 breast)
O=C1/C(=C\c2cn(C(=O)c3ccc(Cl)cc3)c3ccccc23)c2ccccc2N1C(=O)c1ccc(Cl)cc1 | 57.5% | 78.7% | 115 | 72 | 77% | 80% | 84.3% | 80.5% | 83.4% | 61.7% | 97.6% | 93.1% | 71.1% | 65.1% | 24.3% | – | –
COC(=O)C1(C)Cc2cc(OC(C)=O)c(OC(C)=O)cc2N1 (stereo unspecified) | 23.6% | 85.2% | 118 | 57.8 | 98.4% | 27.1% | 67.2% | 88.7% | 80.6% | 42.6% | 73.9% | 58.6% | 51.7% | 35.1% | 85.9% | 112% | –
Cc1cc2ccccc2nc1-c1ccccc1F | 101% | 102% | 106 | 117 | 96.4% | 129% | 105% | 106% | 112% | – | 111% | 106% | 101% | 102% | 110% | 109% | 92.2%
CCCC(F)C(=O)O (stereo unspecified) | 98.4% | 98.2% | 115 | 106 | 98.3% | 107% | 116% | 100% | 108% | – | 95.8% | 105% | 97.8% | 102% | 106% | 111% | 111%
Clc1ccc(/C=C2\CCCC3=C2N=C2SC=NN2C3c2ccc(Cl)cc2)cc1 (stereo unspecified) | -12.1% (active) | 91.4% | 107 | 92.1 | 109% | 104% | 112% | 96.6% | 102% | 88.2% | 76.7% | 94.1% | 23.7% | – | 83.9% | 77.2% | –
S=C1SCC(c2ccccc2)S1 (stereo unspecified) | 102% | 103% | 106 | 93.8 | 104% | 114% | 121% | 143% | 112% | 99.6% | 102% | 111% | 99.4% | 107% | 117% | 114% | –
O=C(O)C(SC(C(=O)O)c1ccccc1)c1ccccc1 (stereo unspecified) | 102% | 110% | 106 | 102 | 99.7% | 115% | 114% | 113% | 106% | – | 116% | 107% | 96.3% | 106% | 113% | 103% | 101%
O=C(N/N=C/c1cc2ccccc2c2ccccc12)c1cc(O)c(O)c(O)c1 | 78.8% | 48.5% | 90.4 | 26.4 | 78.8% | 58.7% | 58% | 75.4% | 81.4% | – | 35.3% | 25.4% | 67.6% | 26% | 83.2% | 94.5% | 49.4%
Cn1c(N)c(N=Nc2ccc(S(=O)(=O)Nc3nccs3)cc2)c(=O)n(C)c1=O | 100% | 100% | 115 | 106 | 103% | 91.2% | 103% | 106% | 96% | -10.2% (active) | 101% | 99% | 101% | 109% | 104% | 95.9% | –
O=C(Nc1ccc(Cl)c(Cl)c1)Nc1c(Oc2ccc(Cl)c(Cl)c2)ccc(Cl)c1S(=O)(=O)O | 14.9% | 27.7% | 53.7 | 65.6 | 22.4% | 30.4% | -9.85% (active) | -5.79% (active) | 2.06% (active) | 51.4% | -31.4% (active) | 23.6% | 24.6% | 23.5% | 33.2% | 25.2% | –
C#Cc1ccc(-n2c(/C=C/c3ccc(O)cc3)nc3ncccc3c2=O)cc1 | 46.9% | 75.2% | 97.4 | 61 | 45.5% | 62.5% | 4.59% (active) | 64% | 55% | – | -45.5% (active) | 34.5% | 10.5% | 48.5% | – | 93% | 74.9%
CC(=O)N1C/C(=C/c2ccc(Cl)cc2)C(=O)/C(=C/c2ccc(Cl)cc2)C1 | -45.2% (active) | 4.95% (active) | 18.2 | 10.9 | -10.9% (active) | -55.7% (active) | -40.6% (active) | 14.5% | 10.4% | – | -50.3% (active) | -62.4% (active) | -48.4% (active) | -66.4% (active) | – | -85.1% (active) | -27.2% (active)
COC(=O)c1c(-c2ccccc2)csc1NC(=O)c1c(-c2ccccc2)noc1C | 27.9% | 25.6% | 63 | 79.9 | 58.6% | 20.6% | 36.7% | 65.9% | 36.8% | 71.8% | 32.7% | 19.4% | 24.6% | 6% (active) | 27.9% | 63.5% | –
COc1cc(NC(=O)c2sc3nc4c(cc3c2N)C(O)CCC4)cc(OC)c1 (stereo unspecified) | 88.2% | 97.5% | 100 | 96.6 | 97.4% | 85.7% | 95.3% | – | 87.3% | 90.8% | 8.37% (active) | 66.1% | 50.7% | 84.2% | 69.5% | 78.9% | 100%
O=C1OCC2=C1C(c1cccc(Cl)c1)c1cc3c(cc1N2CCO)CCC3 (stereo unspecified) | 17.3% | 4.21% (active) | 46.1 | 50.4 | 23.5% | 15.9% | -54.2% (active) | – | -23% (active) | 66.1% | -49.5% (active) | 16% | 14.1% | 2.02% (active) | -47.4% (active) | – | 8.33% (active)
COc1cc(/C=C\c2cc(OC)c(OC)c(OC)c2)cc(NS(=O)(=O)c2ccc(Cl)cc2)c1OC | 9.59% (active) | 17.1% | 45 | 58.4 | 28.2% | 46.8% | 10.3% | – | 12.8% | 55.3% | -39.1% (active) | 30.4% | 26.5% | 14.7% | 25.1% | 18.6% | 40.6%
CCCCOC(=O)Oc1ccc(C(=O)Oc2ccc(OCC)cc2)cc1 | 74.6% | 99.1% | 94.3 | 87.9 | 111% | 105% | 98.6% | 94.5% | – | 111% | 93.4% | 110% | 123% | 98.2% | 94.8% | 102% | 85.9%
Cc1cc(Cc2cc(C)c(O)c(C)c2)cc(C)c1O | 58.2% | 61.9% | 106 | 77.1 | 53% | 45.2% | 28.2% | 33.8% | 19.4% | – | -29% (active) | 21.6% | 22.8% | 30.6% | 39.4% | 74.4% | –
COc1cc(C(=O)/C=C/c2cc(-c3cc(OC)c(OC)c(OC)c3)n[nH]2)cc(OC)c1OC | -46.1% (active) | 8.1% (active) | 44.9 | 34.2 | 47.3% | -20% (active) | 7.64% (active) | 62.4% | 34.6% | – | -51.8% (active) | -71.8% (active) | – | -93.6% (active) | -77.7% (active) | – | -79% (active)
